This note sets out measurements from PubChem BioAssay (EPA / NIEHS).

Calls of active or inactive are those of the source. Rule for the calls: active = hit-call score of the fitted dose curve at least 0.9, where 1 is the maximum; inactive = score below 0.9.

Broad substrate specificity ATP-binding cassette transporter ABCG2 (Homo sapiens), sequence (Q9UNQ0 whole entry, looked up): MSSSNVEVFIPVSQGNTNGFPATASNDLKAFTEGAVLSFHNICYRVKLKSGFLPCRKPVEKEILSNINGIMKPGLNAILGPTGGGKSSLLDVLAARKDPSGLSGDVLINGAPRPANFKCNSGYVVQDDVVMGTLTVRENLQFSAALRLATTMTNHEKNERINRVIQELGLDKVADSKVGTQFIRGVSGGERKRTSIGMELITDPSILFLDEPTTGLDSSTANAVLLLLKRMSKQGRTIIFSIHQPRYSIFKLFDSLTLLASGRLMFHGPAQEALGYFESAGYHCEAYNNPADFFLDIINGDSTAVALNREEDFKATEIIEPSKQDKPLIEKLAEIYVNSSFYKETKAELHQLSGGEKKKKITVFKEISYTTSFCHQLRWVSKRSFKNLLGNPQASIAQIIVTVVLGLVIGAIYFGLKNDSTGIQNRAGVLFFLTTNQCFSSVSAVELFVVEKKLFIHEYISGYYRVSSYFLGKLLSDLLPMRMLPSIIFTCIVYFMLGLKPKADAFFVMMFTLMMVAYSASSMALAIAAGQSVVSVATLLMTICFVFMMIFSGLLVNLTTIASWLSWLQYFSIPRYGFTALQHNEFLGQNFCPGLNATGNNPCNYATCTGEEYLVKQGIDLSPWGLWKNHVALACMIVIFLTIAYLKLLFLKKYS

Read-out in one test: ABC Transporter (ABCC2), ABCC2 (gene 1244)
The test can be described thus: LTEA_HepaRG_ABCC2: Life Technologies and Expression Analysis (LTEA) Assay for ABC Transporter (ABCC2) using HepaRG (AID 2283464). The conditions noted are these: mRNA level, 48 h; actives raise or lower the signal. In a few lines: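 qRT-PCR (TaqMan, Fluidigm array) read-out of ABCC2 mRNA, normalized to three housekeeping genes. Differentiated HepaRG cells were treated 48 h in serum-free induction medium with 8-point half-log series from 100 uM in 0.5% DMSO; curves fitted bidirectionally relative to DMSO.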
In the case of `COc1ccc2c(c1)c(CC(=O)O)c(C)n2C(=O)c1ccc(Cl)cc1`, the molecule was classed as inactive.

Broadly, the AC50 is the concentration at which the activity in the assay is half-maximal. For `CNCc1cc(F)ccc1Oc1ccc(Cl)c(Cl)c1`, the half-maximal activity concentration (AC50) is 75.6 µM (active).

In the case of `C[Si]1(C)O[Si](C)(C)O[Si](C)(C)O[Si](C)(C)O1`, the result was inactive.

For the molecule `COCCOCCOC`, the result was inactive.

Take `COC(=O)c1ccc(O)cc1`: the molecule was called inactive.

With `O=C(O)CCCCC(=O)O`, the molecule was classed as inactive.

As to `Cc1cc(=O)[nH]c(=S)[nH]1`, the molecule was classed as inactive.

Consider `Cc1nc(-c2ccc3c(c2)CCN(CCC2CCC(NC(=O)/C=C/c4ccc(F)cc4)CC2)CC3)no1` (stereo unspecified), for which the call was inactive.

In the case of `CC1=C(/C=C/C(C)=C/C=C/C(C)=C/CO)C(C)(C)CCC1`, the AC50 is 52.2 µM (active).

Take `CC(=O)OC/C=C(\C)CCC=C(C)C`: the molecule was classed as inactive.

On to `COc1ccc(C)cc1N`, for which the outcome was inactive.

On to `OC[C@@H](O)[C@@H](O)[C@H](O)[C@H](O)CO`, for which the outcome was inactive.

With `NS(=O)(=O)c1cc2c(cc1Cl)NCNS2(=O)=O`, the outcome was inactive.

On to `NCCO`, for which the molecule was called inactive.

As to `COc1ccc(S(=O)(=O)N2C(=O)[C@@](c3ccccc3OC)(N3C[C@H](O)C[C@H]3C(=O)N(C)C)c3cc(Cl)ccc32)c(OC)c1`, the concentration at half-maximal activity (AC50) is 31.4 µM (active).

Consider `c1cc(-c2ccncc2)ccn1`, for which the call was inactive.

As for `Cc1nc(C)nc(N2C[C@@H](C)N(c3ccnc([C@@H](C)O)n3)[C@@H](C)C2)n1`, the result was inactive.

In the case of `Cc1cccc([N+](=O)[O-])c1C`, the call was inactive.

Consider `Cc1oc(-c2ccccc2)nc1CCOc1cccc2c1ccn2CCC(=O)O`, for which the call was inactive.

With `CCOC(=O)CCC(=O)OCC`, the outcome was inactive.

`CN[C@H]1CC[C@@H](c2ccc(Cl)c(Cl)c2)c2ccc(S(N)(=O)=O)cc21`: the concentration at half-maximal activity (AC50) was 63.5 µM (active).

Turning to `NC(=O)Cn1c(=O)cc(CCN2CCN(c3nccc4sccc34)CC2)c2ccc(F)cc21`, the outcome was inactive.

In the case of `CCCCCC(=O)O`, the result was inactive.

For the molecule `Cc1ccc(C)c(O)c1C`, the molecule was called inactive.

On to `CC=Cc1ccc(O)c(OC)c1`, for which the molecule was classed as inactive.

Take `CCCCN(CCCC)CCCC`: the call was inactive.

For `C=CCc1ccc(O)c(OC)c1`, the outcome was inactive.

Consider `CCCCCCCCCCCCCO`, for which the molecule was called inactive.

`CC(CO)OC(C)CO` (stereo unspecified) (tested in a mixture with another compound): the call was inactive.

Read-out in the next test: Broad substrate specificity ATP-binding cassette transporter ABCG2 (Homo sapiens) (UniProt Q9UNQ0)
Kind of test: LTEA_HepaRG_ABCG2: Life Technologies and Expression Analysis (LTEA) Assay for ABC Transporter (ABCG2) using HepaRG (AID 2283465). To be noted: mRNA level, 48 h; actives raise or lower the signal. In short, it runs like this: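 Read-out is ABCG2 mRNA induction or loss quantified by qRT-PCR after 48 h chemical treatment of human HepaRG cells, normalized to three housekeeping genes. Concentrations reached 100 uM top in half-log steps; fitting was bidirectional against 0.5% DMSO.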
As to `COc1ccc2c(c1)c(CC(=O)O)c(C)n2C(=O)c1ccc(Cl)cc1`, the outcome was inactive.

Turning to `CNCc1cc(F)ccc1Oc1ccc(Cl)c(Cl)c1`, the molecule was called inactive.

As to `C[Si]1(C)O[Si](C)(C)O[Si](C)(C)O[Si](C)(C)O1`, the call was inactive.

For the molecule `COCCOCCOC`, the concentration at half-maximal activity (AC50) is 1.37 µM (active).

In the case of `COC(=O)c1ccc(O)cc1`, the outcome was inactive.

As for `O=C(O)CCCCC(=O)O`, the molecule was classed as inactive.

On to `Cc1cc(=O)[nH]c(=S)[nH]1`, for which the molecule was classed as inactive.

Turning to `Cc1nc(-c2ccc3c(c2)CCN(CCC2CCC(NC(=O)/C=C/c4ccc(F)cc4)CC2)CC3)no1` (stereo unspecified), the molecule was classed as inactive.

In the case of `CC1=C(/C=C/C(C)=C/C=C/C(C)=C/CO)C(C)(C)CCC1`, the half-maximal activity concentration (AC50) is 52.2 µM (active).

For `CC(=O)OC/C=C(\C)CCC=C(C)C`, the outcome was inactive.

In the case of `COc1ccc(C)cc1N`, the molecule was classed as inactive.

Regarding `OC[C@@H](O)[C@@H](O)[C@H](O)[C@H](O)CO`, the outcome was inactive.

`NS(=O)(=O)c1cc2c(cc1Cl)NCNS2(=O)=O`: the result was inactive.

For `NCCO`, the result was inactive.

In the case of `COc1ccc(S(=O)(=O)N2C(=O)[C@@](c3ccccc3OC)(N3C[C@H](O)C[C@H]3C(=O)N(C)C)c3cc(Cl)ccc32)c(OC)c1`, the AC50 was 11.7 µM (active).

As to `c1cc(-c2ccncc2)ccn1`, the molecule was called inactive.

With `Cc1nc(C)nc(N2C[C@@H](C)N(c3ccnc([C@@H](C)O)n3)[C@@H](C)C2)n1`, the molecule was classed as inactive.

As to `Cc1cccc([N+](=O)[O-])c1C`, the result was inactive.

In the case of `Cc1oc(-c2ccccc2)nc1CCOc1cccc2c1ccn2CCC(=O)O`, the AC50 was 40.2 µM (active).

Turning to `CCOC(=O)CCC(=O)OCC`, the outcome was inactive.

Regarding `CN[C@H]1CC[C@@H](c2ccc(Cl)c(Cl)c2)c2ccc(S(N)(=O)=O)cc21`, the molecule was called inactive.

For `NC(=O)Cn1c(=O)cc(CCN2CCN(c3nccc4sccc34)CC2)c2ccc(F)cc21`, the outcome was inactive.

For the molecule `CCCCCC(=O)O`, the outcome was inactive.

For `Cc1ccc(C)c(O)c1C`, the molecule was called inactive.

Take `CC=Cc1ccc(O)c(OC)c1`: the call was inactive.

For the molecule `CCCCN(CCCC)CCCC`, the outcome was inactive.

`C=CCc1ccc(O)c(OC)c1`: the outcome was inactive.

For `CCCCCCCCCCCCCO`, the molecule was classed as inactive.

Take `CC(CO)OC(C)CO` (stereo unspecified) (tested in a mixture with another compound): the molecule was classed as inactive.

Read-out in another test: ATP-citrate lyase (ACLY), ACLY (gene 47)
Kind of test: LTEA_HepaRG_ACLY: Life Technologies and Expression Analysis (LTEA) Assay for ATP-citrate lyase (ACLY) using HepaRG (AID 2283466). To be noted: mRNA level, 48 h; actives raise or lower the signal. In a few lines: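 HepaRG, 48 h exposure, 8-pt half-log dilutions (top 100 uM), 0.5% DMSO. Readout: ACLY mRNA, TaqMan qRT-PCR, housekeeping-normalized (ACTB/GAPDH/POLR2A). Bidirectional curve fit vs DMSO.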
For the molecule `COc1ccc2c(c1)c(CC(=O)O)c(C)n2C(=O)c1ccc(Cl)cc1`, the molecule was called inactive.

As to `CNCc1cc(F)ccc1Oc1ccc(Cl)c(Cl)c1`, the call was inactive.

Turning to `COCCOCCOC`, the call was inactive.

On to `COC(=O)c1ccc(O)cc1`, for which the molecule was classed as inactive.

In the case of `O=C(O)CCCCC(=O)O`, the result was inactive.

Consider `Cc1cc(=O)[nH]c(=S)[nH]1`, for which the call was inactive.

As to `Cc1nc(-c2ccc3c(c2)CCN(CCC2CCC(NC(=O)/C=C/c4ccc(F)cc4)CC2)CC3)no1` (stereo unspecified), the outcome was inactive.

For the molecule `CC1=C(/C=C/C(C)=C/C=C/C(C)=C/CO)C(C)(C)CCC1`, the molecule was called inactive.

Regarding `CC(=O)OC/C=C(\C)CCC=C(C)C`, the molecule was classed as inactive.

For the molecule `COc1ccc(C)cc1N`, the call was inactive.

Turning to `OC[C@@H](O)[C@@H](O)[C@H](O)[C@H](O)CO`, the molecule was classed as inactive.

As to `NS(=O)(=O)c1cc2c(cc1Cl)NCNS2(=O)=O`, the molecule was classed as inactive.

For `NCCO`, the outcome was inactive.

Take `COc1ccc(S(=O)(=O)N2C(=O)[C@@](c3ccccc3OC)(N3C[C@H](O)C[C@H]3C(=O)N(C)C)c3cc(Cl)ccc32)c(OC)c1`: the AC50 is 90.5 µM (active).

For the molecule `c1cc(-c2ccncc2)ccn1`, the outcome was inactive.

Turning to `Cc1nc(C)nc(N2C[C@@H](C)N(c3ccnc([C@@H](C)O)n3)[C@@H](C)C2)n1`, the outcome was inactive.

In the case of `Cc1cccc([N+](=O)[O-])c1C`, the molecule was classed as inactive.

`Cc1oc(-c2ccccc2)nc1CCOc1cccc2c1ccn2CCC(=O)O`: the concentration at half-maximal activity (AC50) was 38.7 µM (active).

With `CCOC(=O)CCC(=O)OCC`, the call was inactive.

Take `CN[C@H]1CC[C@@H](c2ccc(Cl)c(Cl)c2)c2ccc(S(N)(=O)=O)cc21`: the AC50 is 63.6 µM (active).

As to `NC(=O)Cn1c(=O)cc(CCN2CCN(c3nccc4sccc34)CC2)c2ccc(F)cc21`, the call was inactive.

In the case of `CCCCCC(=O)O`, the molecule was classed as inactive.

Turning to `Cc1ccc(C)c(O)c1C`, the molecule was classed as inactive.

For `CC=Cc1ccc(O)c(OC)c1`, the molecule was classed as inactive.

As to `CCCCN(CCCC)CCCC`, the call was inactive.

Consider `C=CCc1ccc(O)c(OC)c1`, for which the call was inactive.

On to `CCCCCCCCCCCCCO`, for which the outcome was inactive.

`CC(CO)OC(C)CO` (stereo unspecified) (tested in a mixture with another compound): the molecule was classed as inactive.
